Results on 14 molecules are retold here after publication PMC11062922 (Nature Chemical Biology, 2023).

Read-outs that look alike come from different tables or passages of the source.

What all share (design): species or system human, MV4-11 + K-562 + COLO205 + SK-N-BE2 + OVCAR-8
Assay [1] deals with GSK3A. The note with it: read-out: apparent Kd, n = 1.
Assay [2] relates to GSK3B. As to conditions: read-out: apparent Kd, n = 1.
Assay [3] deals with PRKCA. The note with it: read-out: apparent Kd, compound concentrations: 100 nM and 1000 nM (sheet 'Samples'), n = 1.
The test system of assay [4] is PRKCB. As to conditions: read-out: apparent Kd, compound concentrations: 100 nM and 1000 nM (sheet 'Samples'), n = 1.
Assay [5] has as its system PRKCD. As to conditions: read-out: apparent Kd, compound concentrations: 100 nM and 1000 nM (sheet 'Samples'), n = 1.
Assay [6] concerns PRKCI. As to conditions: read-out: apparent Kd; compound concentrations: 100 nM and 1000 nM (sheet 'Samples'), CATDS: 6.3639374568516094E-2; n = 1.
In assay [7] the test system is PRKCQ. As to conditions: read-out: apparent Kd, compound concentrations: 100 nM and 1000 nM (sheet 'Samples'), n = 1.
Assay [8] concerns RPS6KA6. As to conditions: read-out: apparent Kd, compound concentrations: 100 nM and 1000 nM (sheet 'Samples'), n = 1.
The subject of assay [9] is RPS6KB1. As to conditions: read-out: apparent Kd; compound concentrations: 100 nM and 1000 nM (sheet 'Samples'), CATDS: 7.7658945876463797E-2; n = 1.
Assay [10] concerns JAK2. The note with it: read-out: apparent Kd; compound concentrations:100 nM and 1000 nM (sheet 'Samples'); n = 1.
For assay [11], the system named is ICK. The note with it: read-out: apparent Kd; compound concentrations: 100 nM and 1000 nM (sheet 'Samples'), CATDS: 0.23938622627213799; n = 1.
For assay [12], the system named is STRADA. As to conditions: read-out: apparent Kd; compound concentrations: 100 nM and 1000 nM (sheet 'Samples'), CATDS: 0.19302175262426299; n = 1.
In assay [13] the test system is HSP90AA1. The note with it: read-out: apparent Kd; compound concentrations: 100 nM and 1000 nM (sheet 'Samples'), CATDS: 0.146358991547622; n = 1.
Assay [14] has as its system HSP90B1. As to conditions: read-out: apparent Kd, compound concentrations: 100 nM and 1000 nM (sheet 'Samples'), n = 1.
Assay [15] deals with HSPE1. The note with it: read-out: apparent Kd, n = 1.
Assay [16] relates to PGK1. The note with it: read-out: apparent Kd; compound concentrations: 100 nM and 1000 nM (sheet 'Samples'), CATDS: 0.56711536004942897; n = 1.
Assay [17] has as its system PKM. The note with it: read-out: apparent Kd; compound concentrations: 100 nM and 1000 nM (sheet 'Samples'), CATDS: 0.16665150952337399; n = 1.
Assay [18] has as its system NQO2. As to conditions: read-out: apparent Kd; compound concentrations:100 nM and 1000 nM (sheet 'Samples'); n = 1.
In assay [19] the test system is TGFBR1. As to conditions: read-out: apparent Kd; compound concentrations: 100 nM and 1000 nM (sheet 'Samples'), CATDS: 0.31893275464491699; n = 1.
Assay [20] relates to IARS. As to conditions: read-out: apparent Kd; compound concentrations: 100 nM and 1000 nM (sheet 'Samples'), CATDS: 0.48101189655770898; n = 1.
The test system of assay [21] is RIOK2. As to conditions: read-out: apparent Kd; compound concentrations: 100 nM and 1000 nM (sheet 'Samples'), CATDS: 0.52054883723006395; n = 1.
The subject of assay [22] is IRAK3. The note with it: read-out: apparent Kd; compound concentrations:100 nM and 1000 nM (sheet 'Samples'); n = 1.
Assay [23] has as its system STK16. As to conditions: read-out: apparent Kd; compound concentrations:100 nM and 1000 nM (sheet 'Samples'); n = 1.
Where [24] appears, read: compound concentrations:100 nM and 1000 nM (sheet 'Samples').

`Cl.Cn1cc(C2=C(c3c4n(c5ccccc35)CCC(CN)C4)C(=O)NC2=O)c2ccccc21` (stereo not drawn) [RO0318425-001]: the potency estimated from few doses is 383 nM in assay [1] (compound concentrations: 100 nM and 1000 nM (sheet 'Samples'), CATDS: 7.9505519232768704E-2); 122 nM in assay [2] (compound concentrations: 100 nM and 1000 nM (sheet 'Samples'), CATDS: 0.10826194795631); 8.81 nM in assay [3] (CATDS: 0.4123063070702); 30 nM in [4] (CATDS: 0.195628585726322); 34.1 nM in assay [5] (CATDS: 0.18341156503501599); 1630 nM in assay [6]. For the same molecule, the potency estimated from few doses in assay [7] (CATDS: 0.13479681678754199) is 67.5 nM; in assay [8] (CATDS: 9.8162959720225998E-2), 167 nM; in assay [9], 429 nM.
`O=C(Nc1n[nH]c2cc(-c3ccco3)ccc12)C1CC1` [SB-737447]: the potency estimated from few doses is 498 nM in assay [1] (setting [24]) and 645 nM in assay [2] (setting [24]).
As to `O=C(Nc1cccnc1)c1cc(-c2ccnc(F)c2)ccc1OCc1ccccc1` [GSK2578215], the potency estimated from few doses in assay [10] was 322 nM.
As for `CCCn1cc(C2=C(c3cn(C)c4ccccc34)C(=O)NC2=O)c2ccccc21` [RO0318549-000], the potency estimated from few doses in assay [1] (compound concentrations: 100 nM and 1000 nM (sheet 'Samples'), CATDS: 0.30461249661504503) is 823 nM; in [2] (compound concentrations: 100 nM and 1000 nM (sheet 'Samples'), CATDS: 0.29770520720673899) it was 857 nM; in assay [11], 1320 nM; in assay [12], 2260 nM.
Take `Cl.Cn1cc(C2=C(c3ccc(N)cc3)C(=O)NC2=O)c2ccccc21` [RO0317373-001]: in assay [1] (compound concentrations: 100 nM and 1000 nM (sheet 'Samples'), CATDS: 1), the potency estimated from few doses was 866 nM.
Regarding `Cn1cc(C2=C(c3cn(CCCCCN)c4ccccc34)C(=O)NC2=O)c2ccccc21` [RO0317843-000], the potency estimated from few doses in assay [1] (compound concentrations: 100 nM and 1000 nM (sheet 'Samples'), CATDS: 0.120915323717963) is 500 nM; in assay [2] (compound concentrations: 100 nM and 1000 nM (sheet 'Samples'), CATDS: 0.12552661641342699) it was 455 nM; in assay [3] (CATDS: 0.213712947404604) it was 159 nM; in assay [4] (CATDS: 0.109320974178185), 666 nM; in assay [5] (CATDS: 0.13254198888423899), 398 nM; in [7] (CATDS: 0.26439518938370499), 114 nM. The potency estimated from few doses in [8] (CATDS: 0.131410075991204) is 407 nM.
In the case of `Nc1n[nH]c2nnc(-c3ccccc3)c(-c3ccccc3)c12` [GW554060X], the potency estimated from few doses in [1] (setting [24]) is 424 nM; in assay [2] (setting [24]), 833 nM.
Regarding `Cn1cc(C2=C(c3ccccc3C(F)(F)F)C(=O)NC2=O)c2ccccc21` [RO0317717-000], the potency estimated from few doses in assay [13] is 1690 nM; in assay [14] (CATDS: 0.15036452413929899), 1530 nM; in [15] (compound concentrations: 100 nM and 1000 nM (sheet 'Samples'), CATDS: 0.26644464467786899), 337 nM; in assay [16] it was 87.1 nM; in [17], 1090 nM.
With `Fc1ccc(-c2c(-c3ccccn3)nc3n2CCS3)cc1` [SKF-104365], the potency estimated from few doses in assay [15] (setting [24]) is 149 nM; in [18] it was 1340 nM; in assay [19], 537 nM.
Regarding `Cn1cc(C2=C(c3cn(C)c4cc(C(=O)O)ccc34)C(=O)NC2=O)c2ccccc21` [RO0319318-000], the potency estimated from few doses is 612 nM in assay [1] (compound concentrations: 100 nM and 1000 nM (sheet 'Samples'), CATDS: 0.46645523537497902); 458 nM in assay [2] (compound concentrations: 100 nM and 1000 nM (sheet 'Samples'), CATDS: 0.53874330478413901).
As to `CS(=O)(=O)CCNCc1ccc(-c2ccc3ncnc(Nc4ccc(OCc5ccccc5)c(C(F)(F)F)c4)c3c2)o1.Cl` [GW574782A], the potency estimated from few doses was 1950 nM in assay [20] and 1670 nM in [21].
On to `O=C(Nc1ccccc1F)NC1CCN(c2ccnc(Nc3ccc(F)cc3)n2)C1` (stereo not drawn) [GSK1379722A], for which, in [14] (CATDS: 1), the potency estimated from few doses is 875 nM.
Regarding `O=C(Nc1n[nH]c2nc(-c3ccco3)c(Br)cc12)C1CCN(Cc2ccccc2)C1.O=C(O)[C@H](O)[C@@H](O)C(=O)O` (stereo not drawn) [SB-742034-AC], the potency estimated from few doses in assay [1] (setting [24]) was 410 nM.
As to `COc1cc(C=NNc2ncnc3c2cnn3-c2ccccc2)ccc1O` [GW513184X], the potency estimated from few doses in assay [22] is 1310 nM; in assay [23] it was 1950 nM.
